This is part of a sample that, as a whole, favours compounds with a hit. Of some 83,000 tested, about 20% had one in any assay.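 Single-concentration screen, 48 h exposure, 96-well plates. Endpoint: percent growth. Below 10 = active.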 Unmarked numbers belong to inactive results. Active and inactive are the calls of the source.
What was measured:
Assay in all cases: NCI-60 one-dose screen, 48 h (100 = growth as untreated, 0 = no growth, -100 = all killed)
Conditions in all cases: 10 µM unless noted
SK-MEL-2 melanoma = tested on: SK-MEL-2 melanoma
EKVX NSCLC = tested on: EKVX NSCLC
SN12C renal = tested on: SN12C renal
UO-31 renal = tested on: UO-31 renal
TK-10 renal = tested on: TK-10 renal
CAKI-1 renal = tested on: CAKI-1 renal
A498 renal = tested on: A498 renal
CCRF-CEM leukemia = tested on: CCRF-CEM leukemia
MOLT-4 leukemia = tested on: MOLT-4 leukemia
SR leukemia = tested on: SR leukemia
RPMI-8226 leukemia = tested on: RPMI-8226 leukemia
OVCAR-8 ovarian = tested on: OVCAR-8 ovarian
OVCAR-5 ovarian = tested on: OVCAR-5 ovarian
OVCAR-4 ovarian = tested on: OVCAR-4 ovarian
SK-OV-3 ovarian = tested on: SK-OV-3 ovarian
IGROV1 ovarian = tested on: IGROV1 ovarian
OVCAR-3 ovarian = tested on: OVCAR-3 ovarian
HS 578T breast = tested on: HS 578T breast
NCI/ADR-RES ovarian = tested on: NCI/ADR-RES ovarian
ACHN renal = tested on: ACHN renal

SMILES	growth (SK-MEL-2 melanoma)	growth (EKVX NSCLC) [%]	growth (SN12C renal)	growth (UO-31 renal)	growth (TK-10 renal)	growth (CAKI-1 renal)	growth (A498 renal)	growth (CCRF-CEM leukemia)	growth (MOLT-4 leukemia)	growth (SR leukemia)	growth (RPMI-8226 leukemia)	growth (OVCAR-8 ovarian)	growth (OVCAR-5 ovarian)	growth (OVCAR-4 ovarian)	growth (SK-OV-3 ovarian)	growth (IGROV1 ovarian)	growth (OVCAR-3 ovarian)	growth (HS 578T breast)	growth (NCI/ADR-RES ovarian)	growth (ACHN renal)
COc1ccc(C2=CC(c3cc(OC)c(OC)c(OC)c3)NC(=O)N2)cc1OC (stereo not drawn)	20.7%	35.5	23.7%	22.8%	12.8%	5.82% (active)	19.3%	6.59% (active)	17.9%	9.57% (active)	4.8% (active)	18.8%	34.6%	18.8%	23.3%	-17.7% (active)	-24% (active)	7.62% (active)	13.7%	
c1ccc(-c2nnc(-c3ccccn3)s2)nc1	104%	79.6	114%	76.3%	123%	50.1%	117%	80.8%	109%	96.7%	54.8%	94%	92.2%	91.5%	95.2%	80.7%	95.5%	142%	83%	
O=C1C2(c3ccccc3)C(c3ccccc3)=C(c3ccccc3)C1(c1ccccc1)C1CC=CC12 (stereo not drawn)	82.6%		86.1%	61.6%	118%	52.6%	89.2%	84.2%	84.4%	101%	50.2%	87.5%	97.9%	69.5%		86.9%	89.5%	106%	90.3%	86.7%
COc1cc(NC(=O)SC2=NCCS2)cc(OC)c1	106%		91.8%	93.6%	126%	108%	90.3%	99.5%	110%	93.9%	63.2%	98.7%	97.7%	98%	98%	139%	113%	99.7%	99%	102%
Fc1ccc(Nc2ncnc3ccc(-c4cnc5[nH]ccc5c4)cc23)cc1Cl	29.9%	14.8	-14.2% (active)	-73.8% (active)			77.4%	40%	45.6%	-26.1% (active)	-17.9% (active)	-28% (active)	8.66% (active)	-61% (active)	15.3%	-37.8% (active)	-73.7% (active)	-12.6% (active)	14%	-66.7% (active)
COc1cc(C2CC(c3ccc4c(c3)OCO4)=NN2C=O)cc(OC)c1OC (stereo not drawn)	31.3%	37.9	46.3%		53.2%	6.42% (active)	31.2%	24.5%	45%	33.5%	52.8%	53.9%		57.7%	24.7%		-29% (active)	8.51% (active)	15.5%	
O=C(/C=C/c1ccccc1)c1cccc(O)c1	115%	108		72.6%	109%	93.6%	114%		86.7%	6.27% (active)	-37.8% (active)	86.5%		106%	104%	82%		110%	103%	
O=C(O)COc1ccc(-c2cssc2=S)cc1	90.8%		103%	88.9%	93.9%	104%	88.2%	90.3%	102%	54.8%	113%	101%	98.7%	103%	108%	112%	122%	105%	108%	103%
COc1ccc(-c2nc(N3CCCC3=O)sc2Br)cc1OC	86.5%		104%	93.6%	94.1%	99.4%	88.3%	96.4%	93.8%	88.9%	109%	103%	99.2%	98.2%	115%	113%	111%	100%	104%	93%
Cc1ccc(-c2csc(NC(=O)CCCCl)n2)cc1	92.2%		89.2%	74.5%	98.8%	91.6%	82.3%	96.3%	79.1%	84.4%	82.7%	106%	94.6%	90.7%	105%	95%	101%	105%	101%	99.2%
Cn1c2ccc(Br)cc2c2c3c(c4c5ccccc5[nH]c4c21)C(=O)N(O)C3=O	-74.4% (active)		-71.9% (active)	-95.4% (active)	-72.2% (active)	-76.6% (active)	-43.7% (active)	-16% (active)	-28% (active)	0.179% (active)	-29.5% (active)	-27.2% (active)	-6.8% (active)	3.5% (active)	-84.2% (active)	-79.4% (active)	-86.2% (active)	1.47% (active)	26.3%	-66.3% (active)
O=C1CCCCC1(c1ccccc1)c1ccccc1	100%	91.2	104%	98.8%		82.4%		101%	105%	106%	111%	110%	97.4%	71.8%	101%	101%	106%		96.1%	101%
N#Cc1c(Nc2ccccc2)nc2n(c1=O)-c1ccccc1Sc1ccccc1-2	86.9%		77.7%	53.4%	105%	70.8%	90.2%	63.4%	51.9%	59.6%	66.7%	74.9%	110%	58.4%	94.8%	64.1%	69.4%	97.9%	85.5%	68.3%
CCOC(=O)/C(C#N)=C1/C(=O)Nc2ccccc21	122%		96.3%	71.1%	130%	99.4%	132%	67.1%	138%	149%	111%	108%	104%	114%	117%	109%	134%		112%	102%
CCCOC(=O)n1cccc1	118%	99.7	94.2%		110%	108%	106%	99.2%	117%	114%	110%	108%		91.7%	101%		106%	105%	102%	
COc1cc(-c2ncn(/C=C\C(=O)OC(C)C)n2)cc(C(F)(F)F)c1	-10% (active)		12.9%	3.53% (active)	-8.8% (active)	14.3%	-53.8% (active)	11.5%	2.48% (active)	2.46% (active)	67.5%	9.36% (active)	18.4%	0.627% (active)	28.1%	14.3%	-42.1% (active)	-7.75% (active)	2.76% (active)	11.5%
C/C=C/C1=CN2C(=O)c3cc(OC4OC(C)C(NC)C(C)(O)C4O)c(C)cc3N=C[C@@H]2C1 (stereo partly drawn)	27.8%		4.16% (active)	-34.5% (active)	22.3%	-8.21% (active)	-77.5% (active)	0.51% (active)	2.77% (active)	-11.8% (active)	4.62% (active)	12.2%	9.87% (active)	6.47% (active)	3.83% (active)	-8.52% (active)	0.104% (active)	-7.59% (active)	-7.51% (active)	-4.55% (active)
